# Results from PubChem BioAssay (NCATS).
# Inconclusive results are not listed. The source made the active and inactive calls. Calls come from the whole dose curve; as a rule, active = well fitted curve in the direction sought with a large enough effect; inconclusive = small, poorly fitted or top-dose-only effect, or another doubt; inactive = no such curve, though single readings can be large; an effect the other way counts as inactive or inconclusive.
# Key:
# [1] = Quantitative High-Throughput drug screen in 47 multiple myeloma cell lines against the NCATS MIPE library collection: JIM3_ECACC cell viability assay (AID 1918963; note: nearly all actives have a fitted effect of over 35% in size)
# Method in brief: (§1)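 CellTiter-Glo luminescence (ATP) after 48 h compound exposure, 37C/5% CO2; 500 cells/well; MIPE 4.0 approved/investigational drugs pinned in; DMSO = 100%, media only = 0% viability.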
# [2] = Quantitative High-Throughput drug screen in 47 multiple myeloma cell lines against the NCATS MIPE library collection: INA6_PLB cell viability assay (AID 1918965; note: nearly all actives have a fitted effect of over 55% in size)
# Method in brief: (§2)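 Myeloma cells (500 per well) were exposed to MIPE 4.0 compounds by pin transfer and incubated 48 hours at 37C, 5% CO2. Viability was read as ATP by CellTiter-Glo luminescence, normalised to DMSO (100%) and media-only (0%) wells.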
# [3] = Quantitative High-Throughput drug screen in 47 multiple myeloma cell lines against the NCATS MIPE library collection: KMS12BM_JCRB cell viability assay (AID 1918971); note: nearly all actives have a fitted effect of over 35% in size
# Method in brief: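 Steps: seed 500 cells per well; pin-transfer MIPE 4.0 library; incubate 48 h at 37C, 5% CO2, humidified; add CellTiter-Glo, 5 min room temperature; read luminescence.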
# [4] = Quantitative High-Throughput drug screen in 47 multiple myeloma cell lines against the NCATS MIPE library collection: KMS20_JCRB cell viability assay (AID 1918973); note: nearly all actives have a fitted effect of over 45% in size
# Method in brief: (§3)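 Luminescent ATP measurement with CellTiter-Glo gives viability, scaled between DMSO-only wells (100%) and media-only wells (0%). Cells, 500 per well, faced library compounds for 48 hours at 37C.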
# [5] = Quantitative High-Throughput drug screen in 47 multiple myeloma cell lines against the NCATS MIPE library collection: AMO1_DSMZ cell viability assay (AID 1918927; note: nearly all actives have a fitted effect of over 30% in size)
# Method in brief: as §3
# [6] = Quantitative High-Throughput drug screen in 47 multiple myeloma cell lines against the NCATS MIPE library collection: Karpas620_DSMZ cell viability assay (AID 1918959); note: nearly all actives have a fitted effect of over 30% in size
# Method in brief: as §1
# [7] = Quantitative High-Throughput drug screen in 47 multiple myeloma cell lines against the NCATS MIPE library collection: JJN3_DSMZ cell viability assay (AID 1918966; note: nearly all actives have a fitted effect of over 50% in size)
# Method in brief: as §3
# [8] = Quantitative High-Throughput drug screen in 47 multiple myeloma cell lines against the NCATS MIPE library collection: EJM_DSMZ cell viability assay (AID 1918926; note: nearly all actives have a fitted effect of over 30% in size)
# Method in brief: as §3
# [9] = Quantitative High-Throughput drug screen in 47 multiple myeloma cell lines against the NCATS MIPE library collection: ARD_JJKsccE7 cell viability assay (AID 1918929)
# Method in brief: as §3
# [10] = Quantitative High-Throughput drug screen in 47 multiple myeloma cell lines against the NCATS MIPE library collection: Karpas417_ECACC cell viability assay (AID 1918961); conditions: Karpas417 myeloma viability, CellTiter-Glo ATP luminescence, 48 h; viability (% of DMSO): at 45.8 µM (top of the series)
# Method in brief: as §2
# [11] = Quantitative High-Throughput drug screen in 47 multiple myeloma cell lines against the NCATS MIPE library collection: JIM1_ECACC cell viability assay (AID 1918964)
# Method in brief: as §3
# [12] = Quantitative High-Throughput drug screen in 47 multiple myeloma cell lines against the NCATS MIPE library collection: H1112_PLB cell viability assay (AID 1918967; note: nearly all actives have a fitted effect of over 30% in size)
# Method in brief: as §3
# [13] = Quantitative High-Throughput drug screen in 47 multiple myeloma cell lines against the NCATS MIPE library collection: Karpas25_ECACC cell viability assay (AID 1918968; note: nearly all actives have a fitted effect of over 35% in size)
# Method in brief: as §3
# [14] = Quantitative High-Throughput drug screen in 47 multiple myeloma cell lines against the NCATS MIPE library collection: KMS27_JCRB cell viability assay (AID 1918970); note: nearly all actives have a fitted effect of over 30% in size
# Method in brief: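 CellTiter-Glo luminescence after 48 h drug exposure at 37 °C; 500 cells/well, 1536-well format, pin-tool compound addition; DMSO = 100%, media-only = 0% viability.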
# [15] = Quantitative High-Throughput drug screen in 47 multiple myeloma cell lines against the NCATS MIPE library collection: KMS12PE_JCRB cell viability assay (AID 1918972); note: nearly all actives have a fitted effect of over 30% in size
# Method in brief: as §2
# [16] = Quantitative High-Throughput drug screen in 47 multiple myeloma cell lines against the NCATS MIPE library collection: ARP1_JJKsccF8 cell viability assay (AID 1918928; note: nearly all actives have a fitted effect of over 40% in size)
# Method in brief: (§4)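 Here, 48 h treatment with MIPE 4.0 agents at 37 °C preceded an ATP luminescence read. Plating density was 500 cells per well.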
# [17] = Quantitative High-Throughput drug screen in 47 multiple myeloma cell lines against the NCATS MIPE library collection: KHM11_PLB cell viability assay (AID 1918962); note: nearly all actives have a fitted effect of over 35% in size
# Method in brief: as §1
# [18] = Quantitative High-Throughput drug screen in 47 multiple myeloma cell lines against the NCATS MIPE library collection: KMM1_JCRB cell viability assay (AID 1918960); note: nearly all actives have a fitted effect of over 30% in size
# Method in brief: as §4
# Potency is the fitted concentration of half-maximal effect.
smiles,measurement,setting,value
Cc1ccc(/C=N/NC(=O)c2ccccc2Oc2ccccc2)o1,Potency,[1],23.5 µM (active)
same,Potency,[2],16.6 µM (active)
same,Potency,[3],23.5 µM (active)
same,Potency,[4],16.6 µM (active)
COC(=O)C1=CO[C@@H](O)[C@@H]2C(CO)=CC[C@@H]12,Potency,[5],18.7 µM (active)
same,Potency,[6],23.5 µM (active)
same,Potency,[1],23.5 µM (active)
same,Potency,[7],11.8 µM (active)
COc1ccc(-c2coc3cc(O)ccc3c2=O)cc1,Potency,[8],inactive
same,Potency,[9],inactive
same,Potency,[6],inactive
same,Potency,[10],inactive
same,Potency,[1],inactive
same,Potency,[11],inactive
same,Potency,[2],inactive
same,Potency,[12],inactive
same,Potency,[13],inactive
same,Potency,[14],inactive
same,Potency,[15],inactive
CN(C)Cc1cccc(N=C(c2ccccc2)c2c(O)[nH]c3cc(C(=O)N(C)C)ccc23)c1,Potency,[16],inactive
same,Potency,[17],5.9 µM (active)
same,Potency,[1],1.87 µM (active)
same,Potency,[2],18.7 µM (active)
same,Potency,[15],16.6 µM (active)
COc1ccc(C2CC(c3ccccc3)=NN2c2ccc(S(N)(=O)=O)cc2)cc1 (configuration not stated),Potency,[5],11.8 µM (active)
same,Potency,[9],23.5 µM (active)
same,Potency,[6],16.6 µM (active)
same,Potency,[18],18.7 µM (active)
same,Potency,[17],inactive
same,Potency,[1],18.7 µM (active)
same,Potency,[11],14.8 µM (active)
same,Potency,[2],23.5 µM (active)
same,Potency,[12],14.8 µM (active)
same,Potency,[13],16.6 µM (active)
same,Potency,[14],8.33 µM (active)
same,Potency,[3],18.7 µM (active)
same,Potency,[15],11.8 µM (active)
CN[C@@H](C)C(=O)N[C@H]1CN(C(=O)CC(C)C)CC[C@H]2CC[C@@H](C(=O)NC(c3ccccc3)c3ccccc3)N2C1=O,Potency,[8],16.6 µM (active)
same,Potency,[5],2.96 µM (active)
same,Potency,[9],7.43 µM (active)
same,Potency,[6],1.18 µM (active)
same,Potency,[1],9.35 µM (active)
same,Potency,[2],8.33 µM (active)
same,Potency,[3],26.4 µM (active)
same,Potency,[15],3.72 µM (active)
CO[C@H]1C[C@@H]2CC[C@@H](C)[C@@](O)(O2)C(=O)C(=O)N2CCCC[C@@H]2C(=O)O[C@H]([C@H](C)C[C@@H]2CC[C@H](OC(=O)C(C)(CO)CO)[C@H](OC)C2)CC(=O)[C@H](C)C=C(C)[C@@H](O)[C@@H](OC)C(=O)[C@H](C)C[C@H](C)C=CC=CC=C1C,Potency,[6],9.35 µM (active)
same,Potency,[1],20.9 µM (active)
same,Potency,[13],13.2 µM (active)
same,Potency,[4],11.8 µM (active)
CO[C@H]1C[C@@H]2CC[C@@H](C)[C@@](O)(O2)C(=O)C(=O)N2CCCC[C@@H]2C(=O)O[C@H]([C@H](C)C[C@@H]2CC[C@H](OP(C)(C)=O)[C@H](OC)C2)CC(=O)[C@H](C)C=C(C)[C@@H](O)[C@@H](OC)C(=O)[C@H](C)C[C@H](C)C=CC=CC=C1C,Potency,[12],18.7 µM (active)
same,Potency,[13],20.9 µM (active)
CC=CCC=CCCC(=O)[C@H]1O[C@@H]1C(N)=O,Potency,[5],20.9 µM (active)
same,Potency,[9],26.4 µM (active)
same,Potency,[6],16.6 µM (active)
same,Potency,[11],11.8 µM (active)
same,Potency,[2],18.7 µM (active)
same,Potency,[7],16.6 µM (active)
same,Potency,[15],23.5 µM (active)
CC(C)(C)Cn1c(N)nc2ccc(-c3[nH]c(C(C)(C)C)nc3-c3ccc(F)cc3)nc21,Potency,[6],inactive
same,Potency,[18],inactive
same,Potency,[11],inactive
same,Potency,[7],20.9 µM (active)
same,Potency,[14],inactive
same,Potency,[3],23.5 µM (active)
same,Potency,[15],inactive
CCOC(CN1C(=O)[C@](CC(=O)Nc2ccc(C)cc2)(NC(=O)Nc2ccc(C)cc2)c2ccccc21)OCC,Potency,[8],inactive
same,Potency,[6],16.6 µM (active)
same,Potency,[10],16.6 µM (active)
same,Potency,[2],23.5 µM (active)
same,Potency,[12],inactive
same,Potency,[14],26.4 µM (active)
O=C(O)C=Cc1ccc(O)c(O)c1,Potency,[8],13.2 µM (active)
same,Potency,[16],26.4 µM (active)
same,Potency,[6],20.9 µM (active)
same,Potency,[10],14.8 µM (active)
same,Potency,[17],inactive
same,Potency,[1],inactive
same,Potency,[7],10.5 µM (active)
same,Potency,[14],16.6 µM (active)
same,Potency,[3],20.9 µM (active)
COCCCCC(=NOCCN)c1ccc(C(F)(F)F)cc1,Potency,[5],inactive
same,Potency,[6],inactive
same,Potency,[18],inactive
same,Potency,[1],inactive
same,Potency,[3],20.9 µM (active)
same,Potency,[15],inactive
CC(C)OC(=O)C(C)(C)Oc1ccc(C(=O)c2ccc(Cl)cc2)cc1,Potency,[8],10.5 µM (active)
same,Potency,[5],inactive
same,Potency,[9],inactive
same,Potency,[6],inactive
same,Potency,[18],inactive
same,Potency,[17],26.4 µM (active)
same,Potency,[1],inactive
same,Potency,[7],16.6 µM (active)
same,Potency,[3],13.2 µM (active)
CO[C@H]1C[C@@H]2CC[C@@H](C)[C@@](O)(O2)C(=O)C(=O)N2CCCC[C@@H]2C(=O)O[C@H]([C@@H](C)C[C@@H]2CC[C@H](O)[C@H](OC)C2)CC(=O)[C@H](C)C=C(C)[C@@H](O)[C@@H](OC)C(=O)[C@H](C)C[C@H](C)C=CC=CC=C1C,Potency,[6],16.6 µM (active)
same,Potency,[1],inactive
same,Potency,[13],18.7 µM (active)
COc1ccc(-c2nc(N3CCOCC3)c3sc(CN(C)c4ncc(C(=O)NO)cn4)cc3n2)cn1,Potency,[8],0.0042 µM (active)
same,Potency,[5],0.001 µM (active)
same,Potency,[16],inactive
same,Potency,[9],0.001 µM (active)
same,Potency,[6],0.001 µM (active)
same,Potency,[18],0.001 µM (active)
same,Potency,[11],0.001 µM (active)
same,Potency,[2],inactive
same,Potency,[13],inactive
same,Potency,[14],0.001 µM (active)
same,Potency,[3],inactive
same,Potency,[15],0.001 µM (active)
same,Potency,[4],inactive
CC[C@H]1OC(=O)[C@H](C)C(=O)[C@H](C)[C@@H](O[C@H]2O[C@H](C)C[C@H](N(C)C)[C@@H]2O)[C@](C)(OC)C[C@@H](C)C(=O)[C@H](C)[C@H]2N(CCCCn3cnc(-c4cccnc4)c3)C(=O)O[C@]12C,Potency,[5],inactive
same,Potency,[6],inactive
same,Potency,[18],3.72 µM (active)
same,Potency,[17],inactive
same,Potency,[1],inactive
same,Potency,[11],inactive
same,Potency,[2],inactive
same,Potency,[12],13.2 µM (active)
same,Potency,[13],inactive
same,Potency,[14],inactive
same,Potency,[3],29.6 µM (active)
